Source: PubChem (Buhrlage Lab, Dana-Farber Cancer Institute and Novartis Institutes for BioMedical Research (Cambridge, Mass))
USP17 block: blocks human USP17 ubiquitin-rhodamine cleavage. purified USP17, Ub-rhodamine cleavage fluorescence, 3 h. inhibition, % at 50 µM. 6.5% of 47,000 active. AID 1645855
USP28 block: human USP28 deubiquitinase inhibition. Q96RU2. 3% of 47,000 active. purified USP28, Ub-rhodamine cleavage fluorescence, 30 min. inhibition, % at 25 µM
USP30 block: human USP30 deubiquitinase inhibition. inhibition, % at 25 µM. Q70CQ3. 5.3% of 47,000 active. purified USP30, Ub-rhodamine cleavage fluorescence. AID 1645860
OTUD3 block: inhibitors of human OTUD3 deubiquitinase | Q5T2D3 | 0.7% of 47,000 active | inhibition, % at 25 µM | purified OTUD3, Ub-rhodamine fluorescence, 2 h
USP8 block: human USP8 deubiquitinase inhibition; P40818; inhibition, % at 20 µM; 4.2% of 47,000 active; purified USP8, Ub-rhodamine cleavage fluorescence, 30 min
* = called active by the depositor; . = not tested or not shown. An excerpt weighted towards active compounds, which were near 13% of everything screened. No stated cut-off is given here; in the data, active means inhibition above about 30%; inactive means the rest.

SMILES | USP17 block | USP28 block | USP30 block | OTUD3 block | USP8 block
Clc1cccc(-n2cc(-c3ccccc3)c3c(NCc4ccccn4)ncnc32)c1 | 70* | 53* | 75* | 7 | 5
CC(=O)N1CCCC(c2nc(N3CCOCC3)ncc2-c2cccnc2)C1 (configuration not stated) | 23 | 24 | 37* | 18 | 8
Cc1ccc(C(O)Cn2cc(C(=O)Nc3cccc(C)c3)nn2)cc1 (configuration not stated) | 80* | . | . | -1 | 7
O=C(c1ccnc(N2CCCC2)c1)N1CCOC2(CC=CCN(Cc3ccccc3)C2=O)C1 (configuration not stated) | 0 | -5 | 3 | -1 | -6
O=C(c1ccc(S(=O)(=O)N2CCOCC2)cc1)N1CCN(C2=NS(=O)(=O)c3ccccc32)CC1 | 1 | 4 | 11 | 0 | 15
O=C(Nc1ccc(-c2noc(CCc3ccccc3)n2)cc1)c1ccccc1F | 10 | 9 | 1 | 5 | 7
CCC(=O)Nc1ccc2c(c1)nc(CN1CCCCCC1)n2C | -8 | -6 | -15 | -9 | 2
COc1ccc(OC)c(/C=C/C(=O)OCC(=O)N(c2ccccc2)C(C)C)c1 | -10 | 13 | 18 | 13 | -70
CCOc1ccc(S(=O)(=O)n2cc3c(=O)n(C)c(=O)n(C)c3n2)cc1 | 33* | -7 | 9 | -1 | 2
O=C(NCCc1c[nH]c2ccccc12)c1cc2c(s1)CS(=O)(=O)C2 | -11 | 16 | -33 | -7 | -2
Cc1cc(F)ccc1NC(=O)c1cnc2sc3c(n2c1=O)CCCC3 | 10 | 8 | 13 | 9 | 6
Cc1cc(Cl)ccc1Oc1ncc(-c2ccccc2)cc1C#N | 5 | 3 | 15 | 1 | 7
O=C1N(c2ccccc2)C2CS(=O)(=O)CC2N1c1ccc(F)cc1 (configuration not stated) | 7 | 3 | 8 | 5 | 11
CCc1ccc(NC(=O)COC(=O)Cn2cnc3ccccc32)cc1 | 0 | 32* | -1 | 1 | -24
COCC1CN(C(=O)Cc2ccc(OC)cc2)Cc2ccnn2C1 (configuration not stated) | 0 | 4 | -5 | -2 | -69
CCS(=O)(=O)N1Cc2ccccc2CC1C(=O)Nc1nc2ccccc2s1 (configuration not stated) | 26 | -4 | -34 | -21 | 32*
CCC(C(=O)C(C)C(O)C(C)CCc1ccc(C)c(O)c1C(=O)O)C1OC(CC)(C2CCC(O)(CC)C(C)O2)CC1C (configuration not stated) | 63* | 41* | 55* | 32* | 20
O=C(CSc1ncccc1C(=O)Nc1ccnn1Cc1cccnc1)Nc1ccc2c(c1)OCO2 | -37 | -38 | -129 | -31 | 45*
Cc1ccc(NC(=O)c2sc3ncn(CC(=O)N4CCN(c5ccccn5)CC4)c(=O)c3c2C)c(Br)c1 | 59* | -11 | -63 | -17 | -11
COc1ccc(CC(=O)N2CCC([C@@H]3C[C@H](C(F)F)n4ncnc4N3)CC2)cc1 | 2 | 5 | 11 | 1 | 1
COCCCN1CCS(=O)(=O)c2c(Cl)c(F)nc(Oc3ccccc3)c21 | 41* | 7 | -2 | -7 | 35*
COc1ccc(S(=O)(=O)N(C)C)cc1NC(=O)COC(=O)c1ccccc1 | 43* | 15 | 14 | -4 | -4
Cc1c(C)c2ccc(OCC(=O)NCc3ccncc3)c(C)c2oc1=O | 46* | 22 | 81* | 3 | 7
COc1ccc(-n2ncc(C(=O)N3CCN(c4cc(C)ccc4C)CC3)c2C2CCNCC2)cc1 | -18 | 11 | 30* | 20 | -95
O=C1CC(c2ccc(Cl)cc2)n2nc(NC(=O)c3cccs3)nc2N1 (configuration not stated) | 22 | 10 | 26 | 3 | 24
SMILES | USP17 block | USP28 block | USP30 block | OTUD3 block | USP8 block
Cc1nc(-c2cccc(NC(=O)c3ccccc3F)c2)no1 | 2 | 21 | 0 | -1 | -2
O=C(NCCC(=O)N1CCC2(CC1)NCCc1[nH]cnc12)c1ccccc1 | -14 | -22 | -30 | -21 | 6
CCOC(=O)c1cc2c(ccn2C)n1CC(=O)N(Cc1ccc(Cl)cc1)c1ccccc1 | 43* | -10 | -160 | -34 | 57*
COc1ccc(NC(=O)CSc2n[nH]c(C(C)C)n2)c(OC)c1 | -7 | -11 | 2 | -7 | 1
Cc1cc2nc(Oc3cccc(C(F)(F)F)c3)c3ccccc3n2n1 | 35* | 17 | 49* | 7 | 9
Cc1nn(C)cc1S(=O)(=O)Nc1ccn(Cc2ccc(Cl)cc2)n1 | 0 | -6 | -7 | -3 | 1
C[C@H]1CN(C(=O)Nc2ccc(F)cc2)C[C@@H]1c1nc(-c2cccnc2)no1 | -55 | -4 | -7 | -3 | -3
Cc1ccc2cc(CCNC(=O)COc3ccc(Cl)cc3)c(=O)[nH]c2c1 | 37* | 1 | 13 | 14 | 1
COc1ccccc1OCC(=O)N1CCC(c2nc3ccccc3cc2C(N)=O)CC1 | 8 | 15 | 34* | 9 | 9
COc1ccc(OC)c(CNc2nc(-c3cccc(OC)c3OC)no2)c1 | 0 | 6 | 5 | 3 | 21
Cc1nccc(C2CCCN2C(=O)c2ccc(-n3cccn3)nc2)n1 (configuration not stated) | -5 | -6 | 0 | -1 | -4
COc1ccc(NC(=O)c2cc3c(C(F)(F)F)nn(C)c3s2)cc1 | 48* | 18 | 24 | 5 | 13
Cc1cccc(CNC(=O)c2cccc(-c3cnc(N4CCCC4)nc3)c2)c1 | -3 | -7 | 7 | 0 | -3
Cc1cccc(-n2ccc(=O)c(-c3nc(-c4ccc(Cl)c(F)c4)no3)n2)c1 | 23 | 16 | 39* | 3 | 11
Cc1ccc(N(C(=O)CCCC(=O)Nc2ccccn2)C(C(=O)NC2CCCC2)c2ccc(F)cc2)cc1C (configuration not stated) | 37* | 24 | 38* | 15 | 15
CN1C(=O)COc2cc(-c3noc(C(=O)NCc4ccc(F)cc4)n3)ccc21 | 54* | 11 | 76* | 29 | 41*
O=C(Nc1nnc2n1CCCS2)c1cccc(Cl)c1 | -23 | 59* | 12 | 3 | -253
COC(=O)c1ccc(NS(=O)(=O)c2c[nH]c3ccc([N+](=O)[O-])cc23)cc1 | 45* | 14 | 28 | 2 | 17
O=C(Nc1ccc2c(c1)OCO2)c1cncc(NS(=O)(=O)c2ccc3c(c2)OCCO3)c1 | -41 | -47 | -282 | -50 | 45*
CC(C)CCN1C[C@H]2C[C@H](C(=O)NCC3CC3)[C@@H](C1)O2 | -7 | 0 | -5 | -6 | -47
Cc1nn(-c2nc3ccccc3o2)c2c1C(c1ccc(F)cc1)CC(=O)N2 (configuration not stated) | 3 | 10 | 25 | 11 | 0
Cc1cc(=O)n(CC(=O)NCc2ccc(F)cc2)c(N2CCCCC2)n1 | -2 | -3 | 2 | -4 | -11
